Sampled rows, rich in hits. Any-hit rate of the full collection: about 1.1%.
Giardia FBPA inh-1: inhibitors of Giardia lamblia fructose-1,6-bisphosphate aldolase; A8B2U2; purified Giardia FBPA; Potency, µM (highest dose often 59.6 µM), inactives show top-dose activity, negative = inhibition, most hits filed as inhibitors; hit rate 0.71% among 290,000; AID 2451; also: nearly all actives have a fitted effect of over 55% in size
Target sequence (A8B2U2 whole entry, looked up): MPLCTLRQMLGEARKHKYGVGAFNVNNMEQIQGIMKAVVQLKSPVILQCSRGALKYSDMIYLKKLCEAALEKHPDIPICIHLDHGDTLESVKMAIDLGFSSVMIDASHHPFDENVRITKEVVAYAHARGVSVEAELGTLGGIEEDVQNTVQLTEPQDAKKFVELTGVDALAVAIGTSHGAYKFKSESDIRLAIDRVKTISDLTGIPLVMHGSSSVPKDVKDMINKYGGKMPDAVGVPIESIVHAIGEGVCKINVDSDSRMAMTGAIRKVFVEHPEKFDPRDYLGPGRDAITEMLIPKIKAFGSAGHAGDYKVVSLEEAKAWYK
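40 nM FBPA preincubated 10 min at RT with compound (up to 57.5 uM final), then substrate plus GAPDH/TPI/NAD/arsenate coupling and diaphorase/resazurin added. Fluorescence read after 20 min at RT, 525/598 nm.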
AmpC no deterg: inhibitors of E. coli AmpC beta-lactamase without detergent; P00811; AmpC nitrocefin hydrolysis, absorbance 480 nm, 0.0001% Triton; Potency, µM (series often up to 57.1 µM), inactives show at the top dose activity change, negative = inhibition, hits mostly inhibitors; hit rate 0.52% among 330,000; AID 485341;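 also: plate controls were no compound for no effect and no enzyme for full effect; nearly all actives have a fitted effect of over 20% in size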
Target sequence (P00811 whole entry, looked up): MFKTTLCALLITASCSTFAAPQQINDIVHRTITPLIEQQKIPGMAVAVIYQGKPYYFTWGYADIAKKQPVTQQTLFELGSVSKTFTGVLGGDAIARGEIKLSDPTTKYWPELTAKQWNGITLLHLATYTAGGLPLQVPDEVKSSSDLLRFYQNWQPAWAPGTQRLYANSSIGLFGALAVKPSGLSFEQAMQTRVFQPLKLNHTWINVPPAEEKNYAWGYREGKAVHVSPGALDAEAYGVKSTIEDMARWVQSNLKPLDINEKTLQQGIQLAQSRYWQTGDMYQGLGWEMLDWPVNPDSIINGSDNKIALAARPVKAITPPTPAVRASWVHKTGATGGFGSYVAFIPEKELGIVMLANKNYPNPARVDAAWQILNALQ
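20 mM phosphate pH 7.0 + 0.01% (detergent screen) or 0.0001% Triton X-100; 5.3 nM AmpC reagent; cpd preinc 15 min RT; nitrocefin (800 uM stock) to start; A480 q20 s × 4 min; Activity was normalised to no-enzyme and no-compound control wells.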
AMA1-RON2 inh: AMA1-RON2 (P. falciparum) interaction inhibition; AlphaScreen AMA1-biotinylated RON2 peptide binding; Potency, µM (doses to about 58.2 µM), for inactives: top-dose activity change, negative = inhibition, most hits filed as inhibitors; hit rate 0.2% among 360,000; AID 720542;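 also: 0% = vehicle wells and -100% = peptide control; nearly all actives have a fitted effect of over 45% in size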
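AMA1 (3D7) with his tag at 25 nM final met compounds first, then biotinylated RON2 peptide at 25 nM; detection used donor plus acceptor beads, 10 µg/mL apiece, read by AlphaScreen after 30 min at room temperature.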
AmpC detergent: inhibitors of E. coli AmpC beta-lactamase with detergent | P00811 | AmpC hydrolysis of nitrocefin, absorbance 480 nm, 0.01% Triton | Potency, µM (top dose mostly 114 µM), for inactives: at the top dose activity change, negative = inhibition, usual class: inhibitors | hit rate 0.041% among 370,000;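 also: 0% = no-compound wells and -100% = no-enzyme wells; nearly all actives have a fitted effect of over 25% in size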
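AmpC (5.3 nM in the dispensed reagent) in 20 mM phosphate pH 7.0 with 0.01% (detergent screen) or 0.0001% Triton X-100 was preincubated with compounds for 15 min at room temperature. Nitrocefin was then added from an 800 uM solution, and hydrolysis was followed at 480 nm.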
Giardia growth: blocks growth of Giardia lamblia trophozoites; shares compounds with Giardia FBPA inh-1; Giardia lamblia trophozoite growth inhibition; Potency, µM (titrated, usually from 57.5 µM), without a hit: top-dose activity change, negative = inhibition, hits mostly inhibitors; hit rate 5% among 1,500; AID 2785;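 also: trophozoites exposed to compound for 48 h at 37 °C; nearly all actives have a fitted effect of over 70% in size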
Mammal cell tox: counter-screen for Giardia aldolase inhibitors: mammalian cell toxicity; Potency, µM (highest dose often 57.5 µM), for the others: at the top dose viability change, negative = toxicity, usual class: inhibitors; hit rate 4% among 1,500; mammalian cell viability counter-screen, qHTS; shares compounds with Giardia FBPA inh-1;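 also: Chinese hamster ovary cells used as mammalian cytotoxicity surrogate; viability measured as cellular ATP by luminescence; compound exposure lasted 48 h before reading; nearly all actives have a fitted effect of over 60% in size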
Giardia FBPA inh-2: confirmation of Giardia fructose-bisphosphate aldolase inhibitors. shares compounds with Giardia FBPA inh-1. purified Giardia aldolase enzyme activity, qHTS. Potency, µM (doses to about 57.5 µM), without a hit: at the highest dose activity change, negative = inhibition, usual class: inhibitors. hit rate 5% among 1,500. AID 2787; also: nearly all actives have a fitted effect of over 45% in size
Rabbit aldolase: selectivity test for Giardia aldolase inhibitors: rabbit aldolase; shares compounds with Giardia FBPA inh-1; Rabbit muscle FBPA enzyme inhibition, selectivity counter-screen; Potency, µM (doses to about 57.5 µM), for the others: at the highest dose activity, negative = inhibition, usual class: inhibitors; hit rate 4% among 1,500; also: nearly all actives have a fitted effect of over 60% in size
GAPDH coupling: counter-screen for Giardia aldolase inhibitors: GAPDH coupling enzyme. shares compounds with Giardia FBPA inh-1. GAPDH coupling enzyme counterscreen, biochemical, qHTS. Potency, µM (titrated, usually from 57.5 µM), inactives show at the top dose activity change, negative = inhibition, usual class: inhibitors. hit rate 6% among 1,500. AID 2795; also: nearly all actives have a fitted effect of over 55% in size
* marks the source's active call; other numbers are inactive results; ? = inconclusive; · = not tested or not shown; ! = not active in a repeat; [ ] = remark or other dose. Calls follow the shape of the dose curve; as a rule, active = well fitted curve in the direction sought with a large enough effect; inconclusive = small, poorly fitted or top-dose-only effect, or another doubt; inactive = no such curve, though single readings can be large; an effect the other way counts as inactive or inconclusive. Unless noted, % is scaled to controls: 0 for no effect and ±100 for the full control effect; potency is read from the fitted curve at half-maximal effect.

SMILES	Giardia FBPA inh-1	AmpC no deterg	AMA1-RON2 inh	AmpC detergent	Giardia growth	Mammal cell tox	Giardia FBPA inh-2	Rabbit aldolase	GAPDH coupling
Nc1c2ccccc2nc2c(O)cccc12	-0.2%[21.7 µM]	·	·	·	·	·	·	·	·
COc1cccc(C(=O)Nc2cccc(C(=O)OCc3cc(=O)n4c5c(sc4n3)CCCC5)c2)c1	·	·	·	14.0%	·	·	·	·	·
O=C(O)CN(CCN(CC(=O)O)CC(=O)O)CCN(CC(=O)O)CC(=O)O	7.92µM*!	·	·	·	?	20.7%	?	14.0%	0.9%
Cc1oc2c(O)c(O)ccc2c(=O)c1-c1ccc(Cl)cc1	?	-45.7%	73.5%	-7.4%	·	·	·	·	·
COCCN1C[C@@H](CO)O[C@@H](n2cnc3c(NCc4ccc(F)cc4)ncnc32)C1	·	·	0.0%	·	·	·	·	·	·
COCc1cc(C)n(CC(=O)Nc2ccc(NC(C)=O)cc2)c(=O)c1C#N	·	·	·	5.8%	·	·	·	·	·
Cc1ccc(S(=O)(=O)N2CCOCC2)cc1C(=O)N1CCN(c2ccc(C(F)(F)F)cn2)CC1	·	236.8%	0.0%	·	·	·	·	·	·
O=C1NC(Cc2ccccc2)c2nc3ccc(Cl)cc3c(=O)n2-c2ncccc21 (centres undefined)	·	·	1.1%	·	·	·	·	·	·
O=C(NC(=S)Nc1ncccn1)c1ccccc1Cl	3.54µM*	-4.1%	36.5%	-6.0%	?	0.2%	1.6%	7.2%	-0.2%
O=S(=O)(c1ccc(F)cc1)N1CCC(N2CCCC2)CC1	-11.2%	-17.9%	-14.3%	?	·	·	·	·	·
COc1cccc(CCc2nnc(CCC(=O)N3CCN(Cc4ccccn4)CC3)o2)c1	5.61µM*	76.5%	36.1%	12.2%	-1.4%[38.3 µM]	-7.3%	-6.5%	3.9%	1.6%
O=C(N/N=C/c1ccccn1)c1cccs1	12.6µM*	0.5%	107.0%	5.9%	-25.4%	-5.2%	1.1%	-2.4%	-1.3%
CCSc1nnc(NC(=O)CSc2nncc(=O)n2N)s1	-26.4%	-21.6%	10.9%	4.1%	·	·	·	·	·
Cc1nnc(SCC2=C(C(=O)O)N3C(=O)C(NC(=O)c4cc(F)c(F)cc4Cl)C3SC2)s1 (centres undefined)	19.9µM*	-37.0%	13.5%	?	?	-2.9%	1.8%	11.1%	9.2%
CC(C)C[C@H](NC(=O)c1nc[nH]c1C(=O)NCCCCCNC(=O)OC(C)(C)C)C(=O)OC(C)(C)C	17.7µM*	182.1%	149.2%	7.9%	-14.6%	-0.4%	-0.7%	-22.2%	-20.2%
C/C(=N\NC(=O)CNc1cccc2ccccc12)c1ccccc1	1.4%	-18.2%	0.3%	3.6%	·	·	·	·	·
COc1ccccc1C=NN=C(NN=Cc1ccccc1OC)NN=Cc1ccccc1OC	·	·	19.1%	·	·	·	·	·	·
Nn1c(SCC(=O)Nc2ccc3c(c2)OCCO3)nncc1=O	25.1µM*	-15.0%	49.3%	3.7%	20.9%	17.7%	-6.6%	1.7%	14.6%
O=C(Cc1c(F)cccc1Cl)NNC(=S)Nc1ccc(S(=O)(=O)Nc2ncccn2)cc1	14.1µM*	-20.6%	108.0%	6.7%	3.2%[10.4 µM]	3.8%	20.3%	19.8%	27.3%
NS(=O)(=O)c1ccc(NC(=S)NC2CCCCC2)cc1	9.98µM*	-30.4%	-0.7%	1.7%	-2.1%[38.3 µM]	?	39.8µM*	?	39.8µM*
CC(=O)Nc1ccc(S(=O)(=O)N2CCN(Cc3cccc([N+](=O)[O-])c3)CC2)cc1	17.7µM*	-26.6%	?	-0.2%	-1.1%	-4.3%	5.6%	7.9%	11.9%
COc1ccc(NS(=O)(=O)c2cccc(C(=O)NNC(=O)c3cccn3C)c2)cc1	·	-18.3%	-2.9%	?	·	·	·	·	·
COc1cc2c(cc1OC)C(c1ccc(N)cc1)=NNC(=O)C2	5.5%	·	·	·	·	·	·	·	·
Cc1ccc(C)c2[nH]c(=O)c(CCNC(=O)Cc3cccs3)cc12	2.7%	-5.8%	-7.2%	-14.7%	·	·	·	·	·
Cc1oc2c(O)c(O)ccc2c(=O)c1-c1ccccc1	11.2µM*	-40.2%	99.0%	-4.1%	6.2%	-0.6%	-27.0%	?	-21.9%
SMILES	Giardia FBPA inh-1	AmpC no deterg	AMA1-RON2 inh	AmpC detergent	Giardia growth	Mammal cell tox	Giardia FBPA inh-2	Rabbit aldolase	GAPDH coupling
Cc1ccc(C(C)NC(=O)CSc2ccc(S(=O)(=O)N3CCOCC3)cn2)cc1C (centres undefined)	·	47.1%	10.9%[11.6 µM]	?	·	·	·	·	·
COC(=O)c1ccccc1NC(=O)COC(=O)c1ccccc1N=Nc1ccc(N(C)C)cc1	1.1%	-35.3%	?	-16.1%	·	·	·	·	·
CC1=CC(=O)c2ccccc2C1=O	?	-22.4%	-13.7%	?	-8.0%[38.3 µM]	-13.6%	?	?	?
CC(C)(C)c1cc(C(=O)N/N=C/c2ccccn2)n[nH]1	15.8µM*	-20.8%	96.3%	-6.6%	?	5.7%	8.2%	5.2%	-9.6%
O=C(CCn1c(=O)oc2ccccc21)NCCN1CCc2ccccc2C1	15.8µM*	-1.4%	-9.7%	?	-0.2%[10.4 µM]	22.5%	1.2%	1.1%	5.5%
Nn1c(SCC(=O)Nc2ccccc2C(F)(F)F)nncc1=O	20µM*	41.4%	61.9%	0.7%	-12.7%[10.4 µM]	9.7%	0.6%	-1.3%	8.4%
COc1ccc(-c2cc(=O)c3ccccc3o2)cc1OC	7.92µM*	·	·	·	-24.5%[38.3 µM]	?	?	?	-27.0%
O=C1c2ccccc2C(Nc2ccccc2F)N1c1cccnc1 (centres undefined)	3.5%	-28.1%	4.5%	-9.5%	·	·	·	·	·
O=C(CCN1CCc2ccccc2C1)Nc1ccccc1	15.8µM*	2.4%	-14.6%	5.5%	26.2%	12.9%	-1.4%	-2.7%	7.2%

Source: PubChem BioAssay
